Reference: ChEMBL document CHEMBL4513216, “Probing the Open Global Health Chemical Diversity Library for Multistage-Active Starting Points for Next-Generation Antimalarials” (ACS Infect Dis, 2020)
Hit rate of the full screen: of about 69,000 compounds, about 8,600 (12%) showed an effect of 50% or more. The entries come from a sample that favours strong results as a whole.

Tested on: Plasmodium berghei
Test: Screen against P. berghei liver stage (PbLuc), transformed with Luciferase, at 10uM
Type: functional, HepG2
Settings: tested at 10 uM

| Compound | INHIBITION |
| --- | --- |
| O=C(O)CCn1ccc2c(nnc3c(-c4ccc(F)cc4)cnn32)c1=O | 63.6% |
| Cc1ncsc1C(=O)N1CCC(O)(CN2CCc3ccccc3C2)C1 (stereo not given) | 45.6% |
| Cc1nccn1[C@@H]1CC[C@@H](NC(=O)Cn2c(C)nc3ccccc32)[C@H]1O | 23.9% |
| Cc1noc(C)c1CN(C)Cc1csc(-c2ccc(F)cc2)n1 | 77.4% |
| N#Cc1c(F)cccc1Nc1cnn(CC(N)=O)c1 | 65.4% |
| O=c1[nH]c(NCCO)nc2c1C1(CCCC1)Cc1ccccc1-2 | 62.3% |
| CC(C)c1ncc2c(n1)CN(Cc1nc(-c3ccccn3)no1)CC2 | 28.8% |
| Cc1ccc(-c2nc(CC(=O)NCC(C)N3CCOCC3)cs2)o1 (stereo not given) | 67.5% |
| COc1ccc(CC(=O)N2C[C@@H]3COC[C@]3(CN(C)C)C2)cc1 | 35.3% |
| COC(=O)c1cccn1C1CCN(CCN2C(=O)CCC2=O)CC1 | 1.75% |
| Cc1nc(CN2CC[C@@H]3[C@@H](CCC(=O)N3CCc3c[nH]cn3)C2)co1 | 44.8% |
| COc1ccc(CNCCC(=O)N2CCc3sccc3C2)cc1O | 76.2% |
| Cc1cc(CN(C)C(=O)C2CC(c3cccc(F)c3)=NO2)no1 (stereo not given) | 7.24% |
| COc1ccc(CN2CCCn3cnc(COCC4CC4)c3C2)cc1 | 42.6% |
| CCS(=O)(=O)N1CCC2(CC1)COC(COc1cccnc1)C2 (stereo not given) | 5.63% |
| COCCCN1C(=O)CC[C@H]2CN(c3cc(C(N)=O)ccn3)CC[C@H]21 | 24.9% |
| O=C([C@@H]1CN(Cc2nccs2)C[C@H]2OCC[C@H]21)N1CCOCC1 | 14% |
| CCN(C1CCN(c2cccc(F)c2C(C)=O)CC1)S(C)(=O)=O | 20.4% |
| O=C1NCCN1C1CCN(Cc2nc(-c3ccc(F)cc3)no2)CC1 | 93.6% |
| COc1ncccc1C(=O)N1CCCC(n2ccnc2)C1 (stereo not given) | -5% |
| COC(=O)c1cc(CN2CCN(c3ncccc3C)CC2)ccc1O | 71% |
| Cc1nc(C)c(S(=O)(=O)NC(=O)c2cccs2)s1 | 22.8% |
| CCc1n[nH]c(C2CN(CCCS(C)(=O)=O)CCO2)n1 (stereo not given) | 9.14% |
| O=C(CN1C[C@H]2CC(OCc3ccccc3)C[C@H]2C1)N1CCOCC1 (stereo not given in full) | -2.09% |
| O=C(c1ccsc1)N1CC[C@@H](N2CCOCC2)[C@@H]1Cc1ccccc1 | -2.72% |
| CC(=O)NC(C)c1ccc(OCC2CC2)c(F)c1 (stereo not given) | 26.8% |
| Cc1ncc(CN2CCCC2)c2cc(C(=O)c3ccc(Br)cc3)oc12 | 44.5% |

| Compound | INHIBITION |
| --- | --- |
| COc1ccccc1CNCc1nn(-c2ccccc2)c2c1CCC2 | 36.8% |
| COc1ccc2c(c1)C(=O)NC1(CC2)CCN(Cc2cccnc2)C1 (stereo not given) | 2.1% |
| Cc1noc([C@@H]2C[C@H]3OCC[C@H]3N(S(=O)(=O)c3cccnc3)C2)n1 | 30.1% |
| Cc1cc(C(=O)N2CCCCC2c2nc3cc(F)ccc3[nH]2)nn1C (stereo not given) | 10.7% |
| Cc1ccc(CN(CCCN(C)C)Cc2cnc(C)n2C)o1 | 9.93% |
| Cc1nc(CN2CCN(C(=O)CCC(=O)c3ccccc3)CC2)no1 | -36.4% |
| CC(C)(C)n1ncc(NCC(O)c2ccc(F)c(F)c2)c(Cl)c1=O (stereo not given) | 84.5% |
| Cc1nn(C)c2cnn(CC(=O)NCc3ccc4c(c3)OCO4)c12 | 36.6% |
| CN(Cc1nc(Cc2cccc(C(F)(F)F)c2)no1)C1CCCCC1 | 43.9% |
| CSc1ccc(CN(C)Cc2noc(C(C)(C)C)n2)cc1 | 56.9% |
| CNC(=O)[C@@H]1C[C@@H](NC(=O)c2ccc(OC)o2)CN1Cc1sccc1C | 20.8% |
| Cc1ccc(-c2nc(CN3CCCC3Cn3cc(C)cn3)no2)cc1 (stereo not given) | 51.3% |
| CCS(=O)(=O)N(C)CC(=O)Nc1ccc(Br)cn1 | 6.81% |
| CCC[C@H]1CN(Cc2ccccc2C#N)C[C@@H]1NS(C)(=O)=O | 49.3% |
| Cc1nc(C2CCCN(C(=O)Cn3ccccc3=O)C2)sc1C (stereo not given) | 25.6% |
| Cn1cc(CN2C[C@@H]3COC[C@]3(C(=O)NCc3ccccn3)C2)cn1 | 13.7% |
| Cc1ccc(CN2CC[C@H]3OCC[C@@]3(C(=O)N3CCCO3)C2)o1 | 0.618% |
| CC(C)CC(=O)N1CCCC1c1cc(CO)[nH]n1 (stereo not given) | -0.7% |
| CCn1ccnc1CN1CCCC(CO)(Cc2cccc(OC)c2)C1 (stereo not given) | 23.7% |
| Cc1cc(Nc2ncccn2)nc(C2CCCN(CCO)C2)n1 (stereo not given) | -3.94% |
| CNCC(=O)N1CCCC(c2ccnc(Nc3cnccn3)n2)C1 (stereo not given) | 15.9% |
| CC(=O)N[C@@H]1CN(C2CCN(c3cccc(Cl)c3)CC2)C[C@H]1C(C)C | 30.8% |
| CCN(CC)S(=O)(=O)c1ccc2c(c1)N(Cc1cccnc1)C(=O)CS2 | -3.5% |
| COc1ccc(C2CCCCCN2S(C)(=O)=O)cc1 (stereo not given) | 27.4% |
| Cc1cnn(CC2CN(Cc3csc(C4CCCC4)n3)CCO2)c1 (stereo not given) | -6.44% |
| CC(C)c1nccn1C1CCCN(C(=O)c2cc(C3CC3)on2)C1 (stereo not given) | 48.4% |
| CN(C)S(=O)(=O)N1C[C@H]2CC[C@@H](C1)N(Cc1ccc(F)c(F)c1)C2 | 0.825% |

| Compound | INHIBITION |
| --- | --- |
| O=C1NCCN1C1CCCN(Cc2nnc(-c3ccc(F)cc3)o2)C1 (stereo not given) | 20.1% |
| CCNC(=O)N(C)C(c1ccccc1)c1ccccn1 (stereo not given) | -16% |
| Cc1ncc(C(=O)N2CCCN(Cc3ccccc3F)CC2)c(O)n1 | 34.9% |
| CC(C)c1nn(C)c(N(C)C)c1CNCc1ccccc1CO | -9.05% |
| Cc1cccc(N(CCC(N)=O)C(=O)c2cc(-n3cccn3)ccn2)c1 | 8.92% |
| O=C(O)c1cc(C=Cc2ccccc2)ncn1 | -20.2% |
| CC(C)C(C(=O)N1CCCN(Cc2nccn2C)CC1)N1CCCC1 (stereo not given) | 11.6% |
| CCC(=O)NCC(=O)NCC1(c2c(F)cccc2F)CCCC1 | -3.59% |
| CCc1nc2c(NCC3COc4cc(OC)ccc4C3)ncnc2o1 (stereo not given) | 67.7% |
| COc1ccc(OC)c(CN2CCN(Cc3cscn3)CC2)c1 | 1.06% |
| CN(CCc1ccncc1)CC1CCCN1c1cccnn1 (stereo not given) | -69.3% |
| COc1ccc(C)cc1C1(CNc2cncc(Cl)n2)CCOCC1 | -60.3% |
| CC(C)(C)c1csc(CN2CCN(S(=O)(=O)c3cccnc3)CC2)n1 | 29% |
| Cc1nn(S(=O)(=O)c2ccc(Cl)cc2)c(C)c1C | 9.52% |
| Cc1noc(C)c1CN(C)Cc1csc(-c2ncccn2)n1 | 62.8% |
| CN(c1ccc(C(=O)NCCCN2CCOCC2)c(Cl)c1)S(C)(=O)=O | 46.8% |
| CCCN1CC[C@@H]2[C@@H](CO[C@H]2CNC(=O)c2nccn2C)C1 | 34% |
| Cn1nc2c(cc1=O)CN(Cc1nc(-c3cccnc3)no1)CC2 | 13.3% |
| CCn1ccnc1C1CCN(Cc2c(F)cccc2F)CC1 | 43.9% |
| Cc1ccc(F)c(S(=O)(=O)NCc2[nH]ncc2Br)c1 | 52.9% |
| O=C(Nc1nc2c(s1)CN(S(=O)(=O)C1CC1)CC2)c1ccc(Cl)s1 | 73.3% |
| Cc1cccc(Nc2ccc(C3CCCCN3)cn2)n1 (stereo not given) | 70.3% |
| CCc1ncc2c(n1)CN(Cc1cc(C)on1)CC2 | 35.4% |
| Cc1ccc(C(NC(=O)C2CCC(O)CC2)c2cccnc2)cc1C (stereo not given) | 7.84% |
| Cc1cc(N2CCN(C(=O)c3cccnc3)CC2)nc(C)n1 | 6.26% |
| CCC(=O)N1CCc2nc3cc(OC)c(OC)cc3c(=O)n2CC1 | 59.1% |
